# In PubChem BioAssay AID1159580 (chemical genetic matrix, 2015):
# Screen size: about 5,500 compounds; about 2,000 (36%) were called active. Not shown: some 18% with an inconclusive outcome. The list shows a part of the results. Unmarked numbers belong to inactive results. Cut-off read from the data, not from the text of the source: active = normalized growth mostly below about 0.91 (no sharp cut-off); inconclusive = no clear call, values can overlap the other calls; inactive = mostly above about 0.92.
# Test: chemical genetic growth profiling, strain panel (AID 1159580);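 note: tested at 20 µM; growth read once vehicle control cultures reached saturation at 30 °C; 1 = growth at the plate median or of vehicle wells; lower values mean less growth of the strain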
# Conditions: S. cerevisiae deletion strains, growth OD
smiles,measurement,setting,value
CC(=O)c1c(O)c(C)c(O)c(Cc2c(O)c3c(c(C(=O)/C=C/c4ccccc4)c2O)OC(C)(C)C=C3)c1O,normalized growth,"locus YAL013W, strain DEP1, hits give low values",0.909
same,normalized growth,"locus YAL040C, strain CLN3, hits give low values",1
same,normalized growth,"locus YCL061C, strain MRC1 (second series), hits give low values",0.917 (active)
same,normalized growth,"locus YDR150W, strain NUM1, hits give low values",0.883 (active)
same,normalized growth,"locus YDR363W, strain ESC2, hits give low values",0.999
same,normalized growth,"locus YER002W, strain NOP16, hits give low values",1.06
same,normalized growth,"locus YGR078C, strain PAC10, hits give low values",0.989
same,normalized growth,"locus YGR229C, strain SMI1, hits give low values",0.876
same,normalized growth,"locus YJR075W, strain HOC1, hits give low values",0.877 (active)
same,normalized growth,"locus YMR307W, strain GAS1, hits give low values",0.877 (active)
same,normalized growth,"locus YNL153C, strain GIM3, hits give low values",0.857
same,normalized growth,"locus YNL175C, strain NOP13, hits give low values",1.06
same,normalized growth,"locus YNL197C, strain WHI3, hits give low values",1.01
same,normalized growth,"locus YNL224C, strain SQS1, hits give low values",1.01
same,normalized growth,"locus YOR083W, strain WHI5 (second series), hits give low values",0.898
same,normalized growth,"locus YPL055C, strain LGE1, hits give low values",0.881 (active)
same,normalized growth,"locus YPL241C, strain CIN2, hits give low values",0.902 (active)
